Test results published in PubChem BioAssay (EPA / NIEHS).
Results filed as inconclusive are left out. Some compounds were tested as several samples or in several runs, with calls that do not always agree. Active and inactive are the calls of the source. Rule for the calls: active = hit-call score of the fitted dose curve at least 0.9, where 1 is the maximum; inconclusive = response in the unintended direction; inactive = score below 0.9.

target: Retinoic acid receptor RXR-alpha (Homo sapiens) (UniProt P19793); assay: OT_NURR1_NURR1RXRa_0480: Odyssey Thera (OT) 8-hour HEK293T Protein Complementation Assay for Nurr1/retinoid X receptor (RXR) (AID 2283385)
Sequence (P19793 whole entry, looked up, the tested form may be a part): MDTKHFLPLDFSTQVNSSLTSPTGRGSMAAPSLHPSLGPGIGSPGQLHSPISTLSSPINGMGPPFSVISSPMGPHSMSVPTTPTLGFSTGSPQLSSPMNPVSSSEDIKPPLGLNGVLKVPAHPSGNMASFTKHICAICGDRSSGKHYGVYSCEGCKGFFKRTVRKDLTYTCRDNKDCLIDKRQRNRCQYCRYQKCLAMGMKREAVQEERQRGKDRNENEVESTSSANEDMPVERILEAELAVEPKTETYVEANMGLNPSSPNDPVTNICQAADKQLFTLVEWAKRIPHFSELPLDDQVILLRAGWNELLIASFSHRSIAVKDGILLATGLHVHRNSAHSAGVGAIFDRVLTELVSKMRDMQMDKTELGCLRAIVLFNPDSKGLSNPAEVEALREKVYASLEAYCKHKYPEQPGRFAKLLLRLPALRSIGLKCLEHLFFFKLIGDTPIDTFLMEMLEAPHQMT
Experimental: OT_NURR1_NURR1RXRa_0480 is a cell-based assay that uses HEK293T, a human kidney cell line, with measurements taken at 8 hours after chemical dosing in a 384-well plate.OT_NURR1_NURR1RXRa_0480 is one of one assay component(s) measured or calculated from the OT_NURR1_NURR1RXRa_0480 assay. It is designed to make measurements of protein fragment complementation, a form of binding reporter, as detected with fluorescence intensity signals by Protein-fragment Complementation technology.Data from the assay component OT_NURR1_NURR1RXRa_0480 was analyzed into 1 assay endpoint. This assay endpoint, OT_NURR1_NURR1RXRa_0480, was analyzed in the positive analysis fitting direction relative to DMSO as the negative control and baseline of activity. Using a type of binding reporter, measures of receptor for gain-of-signal activity can be used to understand the binding at the pathway-level as they relate to the gene RXRA. Furthermore, this assay endpoint can be referred to as a primary readout, because the performed assay has only produced 1 assay endpoint. To generalize the intended target to other relatable targets, this assay endpoint is annotated to the nuclear receptor intended target family, where the subfamily is non-steroidal.
Protein-fragment complementation assay, or PCA, is a method for the identification and quantification of protein-protein interactions. In the PCA, the proteins of interest ("bait" and "prey") are each covalently linked to fragments of a third protein (e.g. DHFR, which acts as a "reporter"). Interaction between the bait and the prey proteins brings the fragments of the reporter protein in close proximity to allow them to form a functional reporter protein whose activity can be measured.

Compound | outcome | AC50
COCC(C)N(C(=O)CCl)c1c(C)csc1C (stereo not given) | inactive | 
CO/N=C(/C1=NOCCO1)c1ccccc1Oc1ncnc(Oc2ccccc2Cl)c1F | inactive | 
CC1(C)C(C=C(Cl)Cl)C1C(=O)OC(C#N)c1cccc(Oc2ccccc2)c1 (stereo not given) | inactive | 
O=C(O)c1c(Cl)ccc2cc(Cl)cnc12 | inactive | 
COCC(=O)N(c1c(C)cccc1C)C(C)C(=O)OC (stereo not given) | inactive | 
N#CN=C1SCCN1Cc1ccc(Cl)nc1 | inactive | 
COc1ccc(-c2ccccc2)cc1NNC(=O)OC(C)C | inactive | 
COP(=S)(OC)Oc1ccc([N+](=O)[O-])c(C)c1 | inactive | 
CC(C)=CC1C(C(=O)OCc2coc(Cc3ccccc3)c2)C1(C)C (stereo not given) | inactive | 
O=C(Nc1ccccc1-c1ccc(Cl)cc1)c1cccnc1Cl | inactive | 
CS(=O)(=O)c1cc(C(F)(F)F)ccc1C(=O)c1cnoc1C1CC1 | inactive | 
CCOc1nc(C(Cl)(Cl)Cl)ns1 | inactive | 
CCC(C)n1c(=O)[nH]c(C)c(Br)c1=O (stereo not given) | inactive | 
Cn1c(-c2ccccc2)cc(-c2ccccc2)[n+]1C | inactive | 
CS(=O)(=O)c1ccc(C(=O)C2C(=O)CCCC2=O)c([N+](=O)[O-])c1 | inactive | 
CCNP(=S)(OC)O/C(C)=C/C(=O)OC(C)C (stereo not given) | inactive | 
CN/C(=N\[N+](=O)[O-])NCc1cnc(Cl)s1 | inactive | 
CN=C=S | inactive | 
CC(C)(C)C(=O)C(Oc1ccc(Cl)cc1)n1cncn1 (stereo not given) | inactive | 

Compound | outcome | AC50
CCCN(CC)CC1COC2(CCC(C(C)(C)C)CC2)O1 (stereo not given) | inactive | 50 µM (active)
CNC(=O)N(C)c1nnc(C(C)(C)C)s1 | inactive | 
CC(C)Oc1cccc(NC(=O)c2ccccc2C(F)(F)F)c1 | inactive | 
COCc1cnc(C2=NC(C)(C(C)C)C(=O)N2)c(C(=O)O)c1 (stereo not given) | inactive | 
CC1(C)CON(Cc2ccccc2Cl)C1=O | inactive | 
CC1(C)C(C(=O)OC(C#N)c2cccc(Oc3ccccc3)c2)C1(C)C (stereo not given) | inactive | 
CNC(=O)Oc1cccc2ccccc12 | inactive | 
Clc1cccc(C(Cl)(Cl)Cl)n1 | inactive | 
Clc1nc(Cl)nc(Nc2ccccc2Cl)n1 | inactive | 
CC(C)N1C(=O)N(c2ccccc2)CSC1=NC(C)(C)C | inactive | 74.4 µM (active)
CCN(CC)c1nc(C)cc(OP(=S)(OC)OC)n1 | inactive | 
C=C(C)CN(CC)c1c([N+](=O)[O-])cc(C(F)(F)F)cc1[N+](=O)[O-] | inactive | 
CCOP(=O)(OCC)Oc1nc(Cl)c(Cl)cc1Cl | inactive | 
Cc1nc(N(C)C)nc(OC(=O)N(C)C)c1C | inactive | 
CCN(CC)C(=O)C(C)Oc1cccc2ccccc12 (stereo not given) | inactive | 
O=P(O)(O)CCCl | inactive | 
COC(=O)N(C(=O)N1CO[C@@]2(C(=O)OC)Cc3cc(Cl)ccc3C2=N1)c1ccc(OC(F)(F)F)cc1 | inactive | 
COP(=O)(OC)O/C(C)=C/C(=O)N(C)C | inactive | 
COc1cc(Cl)c(OC)cc1Cl | inactive | 
